# Source: PubChem BioAssay (NCATS)
# Values without a mark were called inactive. Inconclusive results are not listed. Where a call stands in place of a potency, no number is given. The source made the active and inactive calls. Unless noted, calls follow the shape of the dose curve; as a rule, active = well fitted curve in the direction sought with a large enough effect; inconclusive = small, poorly fitted or top-dose-only effect, or another doubt; inactive = no such curve, though single readings can be large; an effect the other way counts as inactive or inconclusive.
# Columns and labels:
# [1] = molecular target: Lysosomal acid glucosylceramidase (Homo sapiens) (UniProt P04062); test: Glucocerebrosidase-p2 (AID 348; in the data active = potency below about 10 µM; also: potency is read from the fitted curve at half-maximal effect); conditions: purified GBA, blue fluorogenic substrate, 40 min
# Chain of Lysosomal acid glucosylceramidase (Homo sapiens) (P04062 whole entry, looked up): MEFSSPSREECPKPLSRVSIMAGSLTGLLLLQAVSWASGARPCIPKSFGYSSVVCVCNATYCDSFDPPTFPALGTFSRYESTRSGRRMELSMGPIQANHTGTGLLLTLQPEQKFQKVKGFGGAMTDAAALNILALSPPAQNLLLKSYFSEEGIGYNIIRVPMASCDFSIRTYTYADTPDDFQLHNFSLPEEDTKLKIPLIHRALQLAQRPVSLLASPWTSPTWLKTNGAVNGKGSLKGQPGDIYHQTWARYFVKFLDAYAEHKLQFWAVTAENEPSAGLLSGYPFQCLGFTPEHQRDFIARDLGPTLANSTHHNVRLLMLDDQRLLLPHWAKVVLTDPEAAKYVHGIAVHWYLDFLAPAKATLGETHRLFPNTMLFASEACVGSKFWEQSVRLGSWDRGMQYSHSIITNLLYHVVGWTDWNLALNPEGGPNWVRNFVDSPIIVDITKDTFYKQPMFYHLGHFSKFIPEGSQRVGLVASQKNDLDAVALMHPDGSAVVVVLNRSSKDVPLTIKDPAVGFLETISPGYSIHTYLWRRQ
# In short: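 Compounds titrated from 0.6 nM upwards against 0.2 nM enzyme in pH 5.9 citric acid/KH2PO4, taurocholate, tween-20; blue fluorogenic substrate 80 uM, 40 min room temperature, stopped and read Ex 365/Em 440 for AC50.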
# [2] = NFAT Signaling Pathway (AID 444; active = well fitted curve in either direction with a large enough effect, not every such curve was filed as active;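 also: carbachol stimulus at about its EC50 of 1 µM final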); conditions: Jurkat NFAT-bla M1, carbachol, beta-lactamase ratio, 5 h; at 7.69 µM (top of the series) unless noted
# In short: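 Jurkat cells carrying an NFAT-driven β-lactamase reporter and co-transfected muscarinic M1 receptor were treated with compound plus carbachol (1 uM final, an EC50 level) for 5 h at 37 °C. CCF4 loading followed for 1 h at RT; 460/530 nm ratio gave %activity.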
# [3] = Stat Signaling Pathway (AID 446; active = well fitted curve in either direction with a large enough effect, not every such curve was filed as active;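 also: ME-180 cervical cancer cells given 40 pM IL-6 alongside compound; SIE-controlled beta-lactamase reporter measured as 460/530 nm FRET emission ratio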); conditions: ME-180 SIE beta-lactamase reporter, IL-6 stimulated, 5 h; at 7.69 µM (top of the series) unless noted
# In short: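 Reporter line: ME-180 cervical carcinoma, SIE-beta-lactamase. Treatment: compound with 40 pM IL-6, 5 hrs, 37 C, in low-serum OPTI-MEM with 10 mM HEPES pH 7.3. Detection: 460/530 nm fluorescence.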
# [4] = molecular target: Glucocorticoid receptor (Homo sapiens) (UniProt P04150); test: GR-GFP Redistribution (AID 450;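 active = compounds whose dose series gives a full or clear partial fitted curve of increased nuclear translocation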; also: potency is read from the fitted curve at half-maximal effect); conditions: U2OS GR-GFP nuclear translocation, laser cytometry, 2 h
# Chain of Glucocorticoid receptor (Homo sapiens) (P04150 whole entry, looked up, the tested form may be a part): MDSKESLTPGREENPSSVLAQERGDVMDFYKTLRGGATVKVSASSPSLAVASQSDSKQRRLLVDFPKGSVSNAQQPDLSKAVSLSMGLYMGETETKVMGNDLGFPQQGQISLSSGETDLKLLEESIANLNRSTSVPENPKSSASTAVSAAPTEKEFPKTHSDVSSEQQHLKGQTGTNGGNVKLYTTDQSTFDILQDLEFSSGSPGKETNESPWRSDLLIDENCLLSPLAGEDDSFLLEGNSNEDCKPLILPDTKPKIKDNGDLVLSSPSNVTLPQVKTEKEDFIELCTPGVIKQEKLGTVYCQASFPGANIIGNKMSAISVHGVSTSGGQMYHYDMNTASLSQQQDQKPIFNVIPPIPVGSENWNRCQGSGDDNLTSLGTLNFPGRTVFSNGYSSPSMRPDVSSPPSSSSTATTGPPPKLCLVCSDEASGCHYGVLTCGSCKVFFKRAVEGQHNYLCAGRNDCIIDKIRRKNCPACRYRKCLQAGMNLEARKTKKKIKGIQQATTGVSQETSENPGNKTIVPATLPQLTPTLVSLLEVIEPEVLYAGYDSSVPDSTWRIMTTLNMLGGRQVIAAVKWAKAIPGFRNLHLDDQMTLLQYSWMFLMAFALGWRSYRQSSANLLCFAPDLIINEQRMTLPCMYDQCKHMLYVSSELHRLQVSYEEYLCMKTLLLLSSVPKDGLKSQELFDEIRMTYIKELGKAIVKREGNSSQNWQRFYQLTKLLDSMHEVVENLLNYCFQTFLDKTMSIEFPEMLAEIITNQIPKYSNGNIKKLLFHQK
# [5] = molecular target: Glucocorticoid receptor (Homo sapiens) (UniProt P04150); test: GR-EFC Redistribution (AID 451; calls by dose curve; also: potency is read from the fitted curve at half-maximal effect); conditions: CHO-K1 GR-EFC translocation, beta-gal luminescence, 2 h
# In short: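 CHO-K1 cells stably expressing nuclear-localized β-gal enzyme acceptor and GR fused C-terminally to the enzyme donor fragment; ligand-driven nuclear translocation restores β-gal by complementation. Compounds titrated up to 46 uM final, 2 h at 37 °C; luminescence read.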
# [6] = molecular target: Mitogen-activated protein kinase 10 (Mus musculus) (UniProt Q61831); test: JNK3 AlphaScreen Assay (AID 530; active = well fitted curve in either direction with a large enough effect, not every such curve was filed as active;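 also: kinase came from lysate of stimulated human HepG2 cells; signal reports phosphorylation of biotinylated GST-cJun 1-79 at Ser73 with 10 µM ATP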); conditions: JNK3 lysate, c-Jun phosphorylation; series mostly up to 57.1 µM
# In short: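 JNK3 came from HepG2 lysates pre-activated with IL-1beta and TNF-alpha and phosphorylated biotinylated GST-cJun (1-79) at 10 uM ATP, pH 7.6, room temperature. Compounds were titrated. AlphaScreen signal used anti-phospho-cJun (Ser73) antibody.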
# [7] = molecular target: Dual specificity protein kinase CLK4 (Homo sapiens) (UniProt Q9HAZ1); test: qHTS Assay for Inhibitors of CDC-like Kinase 4 (Kinase-Glo Assay) (AID 1770); conditions: recombinant Clk4, Kinase-Glo ATP depletion luminescence; series mostly up to 66.7 µM; also: nearly all actives have a fitted effect of over 65% in size; also: potency is read from the fitted curve at half-maximal effect
# Chain of Dual specificity protein kinase CLK4 (Homo sapiens) (Q9HAZ1 whole entry, looked up): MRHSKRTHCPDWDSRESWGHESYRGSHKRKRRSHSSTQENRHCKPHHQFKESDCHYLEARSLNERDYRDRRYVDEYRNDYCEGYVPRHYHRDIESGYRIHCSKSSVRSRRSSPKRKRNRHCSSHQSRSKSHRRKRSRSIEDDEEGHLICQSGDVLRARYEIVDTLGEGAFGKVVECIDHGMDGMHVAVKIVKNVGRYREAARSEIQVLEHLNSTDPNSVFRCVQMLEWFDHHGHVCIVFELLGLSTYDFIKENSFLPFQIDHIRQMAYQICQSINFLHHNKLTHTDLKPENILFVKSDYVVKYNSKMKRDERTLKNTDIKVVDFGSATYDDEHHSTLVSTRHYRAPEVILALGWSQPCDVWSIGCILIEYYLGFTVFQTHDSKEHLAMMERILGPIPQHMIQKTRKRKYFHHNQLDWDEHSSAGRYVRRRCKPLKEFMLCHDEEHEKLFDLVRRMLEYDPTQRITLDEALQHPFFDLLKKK
# In short: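 Inhibition was judged from remaining ATP, measured by Ultra-Glo luciferase bioluminescence after Clk4 (25 nM) had acted on RS peptide at 1 uM ATP for 4.5 hours, room temperature.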
# [8] = molecular target: Dual specificity protein kinase CLK4 (Homo sapiens) (UniProt Q9HAZ1); test: qHTS Assay for Inhibitors of CDC-like Kinase 4 (ADP-Glo Assay) (AID 1771); conditions: recombinant CLK4, ADP-Glo luminescence; series mostly up to 80 µM; also: nearly all actives have a fitted effect of over 70% in size; also: potency is read from the fitted curve at half-maximal effect
# In short: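 Clk4 (25 nM) was incubated 1 hr at room temperature with 100 uM RS repeat peptide and 1 uM ATP in buffer with 2 mM MgCl2, 0.5 mM EGTA, 2.5 mM DTT. ADP formed was quantified by ADP-Glo luminescence.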
# [9] = molecular target: Dual specificity protein kinase CLK4 (Homo sapiens) (UniProt Q9HAZ1); test: qHTS Assay for Inhibitors of CDC-like Kinase 4 (ADP-FP Assay) (AID 1795); conditions: Transcreener ADP fluorescence polarization; series mostly up to 50 µM; also: nearly all actives have a fitted effect of over 60% in size; also: potency is read from the fitted curve at half-maximal effect;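 as to activity change, negative = inhibition: recombinant human CLK4 phosphorylating RS repeat peptide at 1 µM ATP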
# In short: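 Inhibition of ADP formation by 6.25 nM Clk4 is measured using 1 uM ATP and 100 uM RS repeat peptide over one hour. Produced ADP displaces a fluorescent tracer from antibody, lowering polarization.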
# [10] = molecular target: Ubiquitin carboxyl-terminal hydrolase 1 (Homo sapiens) (UniProt O94782); test: Inhibitors of USP1/UAF1: Pilot qHTS (AID 504865); conditions: purified USP1/UAF1, Ub-rhodamine cleavage fluorescence; series mostly up to 54.9 µM;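 also: rhodamine fluorescence freed from ubiquitin-rhodamine substrate followed over time; top concentration of the series differs between compounds; nearly all actives have a fitted effect of over 35% in size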
# Chain of Ubiquitin carboxyl-terminal hydrolase 1 (Homo sapiens) (O94782 whole entry, looked up): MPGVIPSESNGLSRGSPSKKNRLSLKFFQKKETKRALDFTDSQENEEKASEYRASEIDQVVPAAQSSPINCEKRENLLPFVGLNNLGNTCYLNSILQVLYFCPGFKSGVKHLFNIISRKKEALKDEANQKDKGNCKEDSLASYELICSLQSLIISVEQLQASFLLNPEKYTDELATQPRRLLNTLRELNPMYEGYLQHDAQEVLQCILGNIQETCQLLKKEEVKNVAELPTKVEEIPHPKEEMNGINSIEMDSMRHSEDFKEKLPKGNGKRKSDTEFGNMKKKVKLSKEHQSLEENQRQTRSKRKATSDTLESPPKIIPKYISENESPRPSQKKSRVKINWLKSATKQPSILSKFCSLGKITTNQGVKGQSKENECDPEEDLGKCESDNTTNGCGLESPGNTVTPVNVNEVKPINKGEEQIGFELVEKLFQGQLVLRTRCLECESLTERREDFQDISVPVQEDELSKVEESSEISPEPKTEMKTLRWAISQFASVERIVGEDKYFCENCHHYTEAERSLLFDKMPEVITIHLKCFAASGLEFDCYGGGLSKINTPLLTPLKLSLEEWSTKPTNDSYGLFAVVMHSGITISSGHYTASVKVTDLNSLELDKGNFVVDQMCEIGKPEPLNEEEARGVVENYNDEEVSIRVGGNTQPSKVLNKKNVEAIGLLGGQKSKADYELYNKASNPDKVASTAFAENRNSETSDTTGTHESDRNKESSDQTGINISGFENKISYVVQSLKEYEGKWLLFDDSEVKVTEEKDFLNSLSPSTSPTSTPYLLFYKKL
# In short: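 Kinetic fluorescence assay: 1nM USP1/UAF1, 15 min compound preincubation, then 150nM Ub-Rho; 480/540 nm.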
# [11] = Primary qHTS for small molecule stabilizers of the endoplasmic reticulum resident proteome: Secreted ER Calcium Modulated Protein (SERCaMP) assay (AID 1508630); conditions: SH-SY5Y GLuc-SERCaMP (Gaussia luciferase released on ER calcium loss) secretion, thapsigargin, luminescence; series mostly up to 38.4 µM
# In short: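 GLuc-SERCaMP-expressing SH-SY5Y cells, pretreated 16 h with compound, are challenged with thapsigargin to empty ER calcium stores; after 4 h, coelenterazine is added directly to the medium and luminescence is imaged.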
# [12] = molecular target: 3',5'-cyclic-AMP phosphodiesterase 4B (Homo sapiens) (UniProt Q07343); test: qHTS Assay for Inhibitors of PDE-IV (AID 607; active = well fitted activation curve with a large enough effect in the main read-out, with a control signal flat, not every such curve was filed as active); conditions: HEK293 ACTOne CNG channel cells, membrane potential fluorescence; series mostly up to 22.9 µM
# Chain of 3',5'-cyclic-AMP phosphodiesterase 4B (Homo sapiens) (Q07343 whole entry, looked up): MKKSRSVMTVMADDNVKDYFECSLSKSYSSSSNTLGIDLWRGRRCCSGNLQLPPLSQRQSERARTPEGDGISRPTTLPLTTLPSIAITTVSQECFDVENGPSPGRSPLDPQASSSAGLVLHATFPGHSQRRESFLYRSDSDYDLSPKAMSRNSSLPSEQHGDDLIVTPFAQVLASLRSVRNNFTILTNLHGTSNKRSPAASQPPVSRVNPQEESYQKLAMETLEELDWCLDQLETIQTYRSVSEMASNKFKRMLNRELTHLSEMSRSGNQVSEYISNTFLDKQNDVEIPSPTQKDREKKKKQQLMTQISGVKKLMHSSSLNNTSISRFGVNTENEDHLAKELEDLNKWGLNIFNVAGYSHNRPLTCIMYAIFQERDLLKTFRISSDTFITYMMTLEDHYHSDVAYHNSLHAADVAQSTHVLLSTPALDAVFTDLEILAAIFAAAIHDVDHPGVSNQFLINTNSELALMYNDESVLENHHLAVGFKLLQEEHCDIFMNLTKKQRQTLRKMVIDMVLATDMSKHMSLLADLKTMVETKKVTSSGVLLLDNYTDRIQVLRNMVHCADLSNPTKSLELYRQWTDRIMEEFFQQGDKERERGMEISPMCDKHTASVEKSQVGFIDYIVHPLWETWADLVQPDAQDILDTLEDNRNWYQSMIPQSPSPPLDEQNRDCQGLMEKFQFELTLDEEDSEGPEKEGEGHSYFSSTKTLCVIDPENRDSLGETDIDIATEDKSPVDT
# In short: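 Cell-based read-out of cAMP via a modified cyclic nucleotide-gated channel and membrane potential dye (535/590 nm) in HEK293 cells expressing PDE4 endogenously. Compounds tested up to 22.9 uM final; 100 uM RO 20-1724 reference.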
# [13] = molecular target: Cytochrome P450 3A4 (Homo sapiens) (UniProt P08684); test: qHTS Assay for Activators of Cytochrome P450 3A4 (AID 885); conditions: recombinant CYP3A4, Luciferin-PPXE luminescence, 60 min; series mostly up to 57.1 µM; also: nearly all actives have a fitted effect of over 65% in size; also: potency is read from the fitted curve at half-maximal effect
# Chain of Cytochrome P450 3A4 (Homo sapiens) (P08684 whole entry, looked up): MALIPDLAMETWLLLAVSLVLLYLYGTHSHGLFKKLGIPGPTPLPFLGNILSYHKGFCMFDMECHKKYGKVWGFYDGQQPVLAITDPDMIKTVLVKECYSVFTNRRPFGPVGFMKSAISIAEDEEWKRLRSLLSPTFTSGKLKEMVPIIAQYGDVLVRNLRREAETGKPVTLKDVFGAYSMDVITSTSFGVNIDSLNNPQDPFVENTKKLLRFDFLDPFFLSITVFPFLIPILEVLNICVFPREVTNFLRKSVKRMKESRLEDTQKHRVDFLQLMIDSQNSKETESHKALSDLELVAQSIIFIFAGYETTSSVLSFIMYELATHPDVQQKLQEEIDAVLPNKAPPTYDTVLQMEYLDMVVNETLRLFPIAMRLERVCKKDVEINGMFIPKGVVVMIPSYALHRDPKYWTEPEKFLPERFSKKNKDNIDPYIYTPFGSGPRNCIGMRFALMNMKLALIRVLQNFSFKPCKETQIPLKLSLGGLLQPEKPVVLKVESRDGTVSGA
# In short: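 Signal was normalized against complete inhibition by 57 uM ketoconazole. The reaction used 20nM CYP3A4 with 25uM Luciferin-PPXE, 10-min compound preincubation and a 60-min NADPH-supported step at RT.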
# [14] = molecular target: Cytochrome P450 2C9 (Homo sapiens) (UniProt P11712); test: qHTS Assay for Inhibitors and Substrates of Cytochrome P450 2C9 (AID 883); conditions: recombinant CYP2C9, luciferin-H luminescence, 60 min; series mostly up to 57.1 µM; also: nearly all actives have a fitted effect of over 60% in size
# Chain of Cytochrome P450 2C9 (Homo sapiens) (P11712 whole entry, looked up): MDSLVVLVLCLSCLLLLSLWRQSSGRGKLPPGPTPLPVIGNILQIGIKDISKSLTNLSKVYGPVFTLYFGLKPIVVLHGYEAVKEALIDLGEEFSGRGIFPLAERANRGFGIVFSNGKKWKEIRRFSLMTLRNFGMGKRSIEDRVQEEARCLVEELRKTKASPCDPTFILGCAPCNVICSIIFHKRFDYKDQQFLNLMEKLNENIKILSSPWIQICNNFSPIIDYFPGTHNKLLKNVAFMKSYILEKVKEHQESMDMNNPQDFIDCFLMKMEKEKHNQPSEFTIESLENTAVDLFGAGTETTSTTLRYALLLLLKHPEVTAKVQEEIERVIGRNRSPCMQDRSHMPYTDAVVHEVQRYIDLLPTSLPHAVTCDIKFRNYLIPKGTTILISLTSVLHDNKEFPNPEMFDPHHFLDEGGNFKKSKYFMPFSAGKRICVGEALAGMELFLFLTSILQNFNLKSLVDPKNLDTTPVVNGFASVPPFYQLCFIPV
# In short: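 Human CYP2C9 (10nM) hydroxylated Luciferin-H (100uM, at its KM) to luciferin in 25mM KPO4. Compound was preincubated 10 min at 37C, then NADPH regeneration started a 60 min reaction at 37C. Luminescence was read after detection reagent, normalized to 57uM sulphaphenazole.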
# [15] = AP1 Signaling Pathway (AID 357; active = well fitted curve in either direction with a large enough effect, not every such curve was filed as active;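 also: ME-180 reporter cells stimulated with EGF at its EC50 level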); conditions: ME-180 AP-1-bla reporter, EGF-induced, beta-lactamase ratio, 5 h; at 7.69 µM (top of the series) unless noted
# In short: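 In this screen, ME-180 cells in Opti-MEM with 0.5% dialyzed FBS received EC50 EGF and compound titrations for 5 h. AP-1 reporter beta-lactamase was detected via CCF4 ratio, giving AC50 for positive and negative modulators.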
# [16] = molecular target: Cytochrome P450 1A2 (Homo sapiens) (UniProt P05177); test: p450-cyp1a2 (AID 410; calls by dose curve; also: potency is read from the fitted curve at half-maximal effect); conditions: recombinant CYP1A2, luciferin-ME demethylation, luminescence; series mostly up to 57 µM
# Chain of Cytochrome P450 1A2 (Homo sapiens) (P05177 whole entry, looked up): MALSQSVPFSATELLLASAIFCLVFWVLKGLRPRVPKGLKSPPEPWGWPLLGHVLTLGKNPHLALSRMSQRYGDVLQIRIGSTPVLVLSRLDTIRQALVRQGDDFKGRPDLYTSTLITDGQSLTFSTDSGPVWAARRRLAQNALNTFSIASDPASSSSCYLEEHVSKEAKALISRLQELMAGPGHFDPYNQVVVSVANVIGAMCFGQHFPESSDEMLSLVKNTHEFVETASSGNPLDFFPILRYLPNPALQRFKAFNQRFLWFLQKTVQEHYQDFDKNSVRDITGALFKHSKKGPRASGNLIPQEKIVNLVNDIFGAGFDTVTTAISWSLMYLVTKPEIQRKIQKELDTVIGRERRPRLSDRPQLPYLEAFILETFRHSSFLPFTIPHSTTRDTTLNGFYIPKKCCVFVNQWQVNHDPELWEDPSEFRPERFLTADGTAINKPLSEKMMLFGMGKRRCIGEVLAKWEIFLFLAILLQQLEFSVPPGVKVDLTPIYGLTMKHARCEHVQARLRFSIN
# In short: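 Human CYP1A2 (20nM) demethylated Luciferin-ME at its Km (100uM) in 100mM KPO4. After 10 min compound preincubation, NADPH regeneration ran the reaction 60 min at room temperature. Luciferin was read by luminescence, normalized to 57 uM furafylline.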
# [17] = molecular target: Cytochrome P450 3A4 (Homo sapiens) (UniProt P08684); test: qHTS Assay for Inhibitors and Substrates of Cytochrome P450 3A4 (AID 884); conditions: recombinant CYP3A4, Luciferin-PPXE luminescence; series mostly up to 57.1 µM; also: nearly all actives have a fitted effect of over 50% in size; also: potency is read from the fitted curve at half-maximal effect
# In short: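 20 nM human CYP3A4 with 25 uM Luciferin-PPXE (at KM) in 200 mM KPO4, preincubated 10 min with compound; NADPH regeneration started a 60 min RT reaction. Luciferin detected by luminescence, normalized to 57 uM ketoconazole as full inhibition.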
# [18] = qHTS Assay for Identification of Small Molecule Agonists for Hypoxia Response Element Signaling Pathway (AID 914; active = well fitted activation curve with a large enough effect in the signal ratio, with a control signal flat, not every such curve was filed as active; the % refers to the signal ratio; also: potency is read from the fitted curve at half-maximal effect); conditions: ME-180 (cervical carcinoma) HRE-bla reporter, beta-lactamase ratio, CoCl2, 17 h; activation: hits give high values
# In short: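 Reporter activity (beta-lactamase, CCF4 460nm/530nm ratio) in HRE-bla ME-180 cells is recorded after 17 h compound exposure with EC50 CoCl2 at 37 degrees Celsius. AC50 values come from titration data.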
Compound,Potency [1] [µM],"activity change, negative = inhibition [2]","activity, negative = inhibition [3] [%]",Potency [4] [µM],Potency [5] [µM],Potency [6],Potency [7],Potency [8],Potency [9],Potency [10],outcome [11],Potency [12],Potency [13],Potency [14],"activity change, negative = inhibition [15] [%]",Potency [16],Potency [17],Potency [18]
c1nc(N2CCOCC2)c2cc(-c3ccoc3)ccc2n1,> 11.4,17.9%,-19.4,> 46,> 46,inactive,224 nM (active),631 nM (active),178 nM (active),inactive,inactive,–,–,–,–,–,–,–
Cn1c(=O)c(-c2ccc(Cl)cc2)nc2cnc(N3CCNCC3)nc21,> 11.4,204% [activator] (active),–,> 9.22,> 46,inactive,inactive,inactive,inactive,inactive,inactive,inactive,inactive,–,–,–,–,–
COc1cccc(Cn2c(=O)c(-c3cc(F)cc(F)c3)nc3cnc(N4CCOCC4)nc32)c1,> 11.4,5.53%,24.5,> 9.22,> 46,inactive,inactive,inactive,inactive,inactive,inactive,inactive,–,inactive,–,–,–,–
CN(Cc1ccco1)c1ncncc1-c1cccc(NS(C)(=O)=O)c1,–,-4.49%,8.28,> 46,> 46,inactive,inactive,inactive,inactive,inactive,inactive,inactive,inactive,–,-8.59,15.8 µM (active),794 nM (active),–
CCNc1ncc2nc(-c3ccc(Cl)cc3)c(=O)n(-c3ccc(OC)cc3)c2n1,> 11.4,–,–,> 9.22,> 46,–,inactive,inactive,inactive,inactive,inactive,inactive,–,–,–,–,–,–
CN1CCN(c2ncc3nc(-c4ccc(Cl)cc4)c(=O)n(C)c3n2)CC1,> 11.4,–,–,> 9.22,> 46,inactive,inactive,inactive,inactive,inactive,inactive,inactive,12.6 µM (active),–,–,–,inactive,3.16 µM (active)
COCCn1c(=O)c(CCc2ccccc2)nc2cnc(N3CCOCC3)nc21,> 11.4,-12.9%,-3.32,> 9.22,> 46,inactive,inactive,inactive,inactive,inactive,inactive,inactive,–,–,–,–,–,–
